# Source: PubChem BioAssay (Tox21)
# Inconclusive results are not listed. A number with no mark means an inactive call. Active and inactive are the calls of the source. The call rests on the fitted dose curve; in most records, active means well fitted cell-killing curve with a large enough effect in the repeat runs; inconclusive means weak or mixed curves; inactive means no such curve, though single readings can be large or run the other way.
# Assay: qHTS assay to identify small molecule agonists of the peroxisome proliferator-activated receptor delta (PPARd) signaling pathway - cell viability counter screen (AID 743211); further: nearly all actives have a fitted effect of over 55% in size
# Conditions: PPARd-bla HEK293H viability, CellTiter-Glo luminescence, 17 h; series mostly up to 62.6 µM
# Excerpt: U.S. Tox21 Program National Center for Advancing Translational Sciences [NCATS] NIH Chemical Genomics Center [NCGC] U.S. Environmental Protection Agency [EPA] National Institutes of Environmental Health Sciences [NIEHS] National Toxicology Program [NTP] U.S. Food and Drug Administration [FDA] Tox21 Assay Overview: The peroxisome proliferator-activated receptors (PPARs) are lipid-activated transcription factors of the nuclear receptor superfamily with three distinct subtypes namely PPAR alpha, PPAR delta (PPARd) and PPAR gamma. All these subtypes heterodimerizes with Retinoid X receptor (RXR) and have different physiological functions. […] To identify the compounds that activate PPAR-delta signaling, GeneBLAzer PPAR delta UAS-bla HEK293H cell line (Invitrogen, Carlsbad, CA, USA) containing a beta-lactamase reporter gene under the control of an Upstream Activator Sequence (UAS) was used to screen the Tox21 compound library. The cytotoxicity of the Tox21 compound library against the PPARd-bla cell line was tested in parallel by measuring the cell viability using CellTiter-Glo assay (Promega, Madison, WI) in the same wells.
# Tox21 Assay Protocol Summary: PPARd-bla cells were dispensed at 3000 cells/6uL/well in 1536-well black wall/clear bottom plates using a Multidrop Combi (Thermo Fisher Scientific, Waltham, MA) dispenser. After the assay plates were incubated at 37 C and 5% CO2 for 5 h, 23 nL of compounds dissolved in DMSO, positive controls or DMSO only was transferred to the assay plate by a Pintool station (Kalypsys, San Diego, CA). The assay plates were incubated at 37C for 17 h. After 1 uL of LiveBLAzerTM B/G FRET substrate was added using a Bioraptr Flying Reagent Dispenser (FRD) workstation (Beckman Coulter, Indianapolis, IN, USA), the plates were incubated at room temperature for 2 h, and fluorescence intensity was measured by an Envision plate reader (PerkinElmer, Shelton, CT). For cell viability readout that measures cytotoxicity, 3 ul/well of CellTiter-Glo reagent was added into the assay plates using a Bioraptr FRD. After 30 min incubation at room temperature, the luminescence intensity in the plates was measured using a ViewLux plate reader (PerkinElmer).
# On the % scale 0 is the no-effect control and ±100 the full control effect.
Compound,outcome,"activity change, negative = cytotoxicity"
O=C1Nc2ccccc2C1=O,inactive,
CCCCN=C(N)N=C(N)N,inactive,
COC(C)(C)CC(C)=O,inactive,
COc1cnc(NS(=O)(=O)c2ccc(N)cc2)nc1,inactive,
COc1ccc2cc(CCC(C)=O)ccc2c1,inactive,
CC(C)(Sc1cc(C(C)(C)C)c(O)c(C(C)(C)C)c1)Sc1cc(C(C)(C)C)c(O)c(C(C)(C)C)c1,inactive,
O=c1[nH]c(=O)c2cn[nH]c2[nH]1,inactive,
CCCCN(CCCC)CCCCCCN(CCCC)CCCC,inactive,
CCOCCOCCOC(C)=O,inactive,
CC(=O)Oc1ccc(C(C)=O)cc1,inactive,
CC(=O)Nc1ccc(S(=O)(=O)Nc2cc(C)on2)cc1,inactive,
C=CCCCCCCCCOC(C)=O,inactive,
C=C(C)C(=O)OCCCC,inactive,
COc1cc(OC)cc(OC)c1,inactive,
CC(=O)c1ccc(O)c(C(N)=O)c1,inactive,
C=CCN1CCc2nc(N)sc2CC1,inactive,
COC(=O)c1cc(Cl)c(NC(C)=O)cc1OC,inactive,
CNC(=O)c1c(I)c(NC(C)=O)c(I)c(C(=O)O)c1I,inactive,
C=CC(C)(CCC=C(C)C)OC(=O)C(C)C (stereo not given),inactive,
COc1cc(S(N)(=O)=O)cc(C(=O)O)c1OC,inactive,

Compound,outcome,"activity change, negative = cytotoxicity"
C[C@H]1COc2c(C3(N)CC3)c(F)cc3c(=O)c(C(=O)O)cn1c23,inactive,
CN1CCN(C(=O)C2CCCCC2)CC1,inactive,
CC[C@@]1(c2ccccc2)NC(=O)N(C)C1=O,inactive,
O=Cc1ccccc1S(=O)(=O)O,inactive,
CC1(C)CC(N)CC(C)(C)N1,inactive,
Cc1cc(C)c(C)c(C)c1,inactive,
C[C@@H]1NC(=O)[C@@H](N)CNC(=O)[C@H](C2CCNC(N)=N2)NC(=O)/C(=C/NC(N)=O)NC(=O)[C@H](CNC(=O)C[C@@H](N)CCCN)NC1=O (stereo not given in full),,14.7% [at 0.55 µM]
O=C[C@@H](O)[C@H](O)[C@H](O)CO,inactive,
O=C1CC2(CCCC2)CC(=O)N1CCNCC1COc2ccccc2O1 (stereo not given),inactive,
O=C1CCCc2c(O)cccc21,inactive,
CCCCN1C(=O)c2ccccc2C1=O,inactive,
CC(O)CCCCn1c(=O)c2c(ncn2C)n(C)c1=O (stereo not given),inactive,
CCCCCCCCCCCBr,inactive,
CN(C)CCCN(C)C,,-3.03% [at 5.95 µM]
O=C(OOC(=O)c1ccccc1)c1ccccc1,inactive,
CN(C)CCC[C@@]1(c2ccc(F)cc2)OCc2cc(C#N)ccc21,inactive,
N#Cc1cc(NC(=O)C(=O)O)c(Cl)c(NC(=O)C(=O)O)c1,inactive,
CC[N+](C)(CC)CC,inactive,
CC(=O)O[C@@H]1CC2C3CCc4cc(OC(=O)c5ccccc5)ccc4C3CCC2(C)[C@H]1OC(C)=O (stereo not given in full),inactive,
COc1cc(C(=O)NC2CCCNC2)cc(OC)c1OC (stereo not given),inactive,
